Measured values: PubChem BioAssay (NCI)
This is part of a sample that, as a whole, favours compounds with a hit. Of some 83,000 tested, about 20% had one in any assay.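 Negative percent growth values reflect cell death: -40 means 40% of the cells present at the start died, and -100 means all died.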 The source made the active and inactive calls. Rule for the calls: active = growth percent below 10; inactive = the rest.

Test system: HL-60(TB) leukemia
Assay: NCI-60 one-dose screen, 48 h (100 = growth as untreated, 0 = no growth, -100 = all killed)
Details: 10 µM unless noted

SMILES	growth
CC1=C([Se]CC(OC(=O)[C@@H](CO)NC(=O)OC(C)(C)C)C(=O)NCCCCCC(=O)OCc2ccccc2)C(=O)c2ccccc2C1=O (some centres undefined)	-32.9% (active)
O=C(c1ccccc1O)N1CCCC1	91.8% (inactive)
CCNCCNc1cc(-c2cccc(C(F)(F)F)c2)c(C#N)c2nc3ccccc3n12	-58.7% (active)
O=C(/C=C/c1sc(Cl)nc1Cl)c1ccc(Br)cc1	71.4% (inactive)
Cc1ccc(C(=O)NN2C(=O)CSC2c2ccc(Cl)cc2)cn1 (centres undefined)	139% (inactive)
CC1=C(C(=O)Nc2ccc(F)cc2)C(c2ccc(Cl)cc2)C2=C(CC(C)(C)CC2=O)N1 (centres undefined)	104% (inactive)
Cc1cc(C)c(-c2cc(O)c(-c3c(C)cc(C)cc3C)cc2O)c(C)c1	-24.4% (active)
O=c1[nH]c2c3ccncc3cc(-c3cccc(Cl)c3)c2c2cnccc12	17.6% (inactive)
CC(C)C1=CC2=C(C=O)C[C@@H]3[C@](C)(CCC[C@@]3(C)C(=O)OCC#CCN3CCCC3)[C@H]2CC1	54.5% (inactive)
COc1ccc(C2=NN(c3ccc(S(N)(=O)=O)cc3)C(c3ccc(Cl)cc3)C2)c(O)c1 (centres undefined)	29.9% (inactive)
O=C1Nc2ccccc2/C1=C\c1nc(-c2ccccc2)n2ccccc12	85.6% (inactive)
O=CNc1c(Cl)cc2c(c1Cl)Cc1cc([N+](=O)[O-])ccc1-2	17.5% (inactive)
O=C(COc1ccc(/C=C2\COc3ccccc3C2=O)cc1)Nc1nccs1	-11.4% (active)
Cc1cc2nc3c4cc(N)ccc4n(CCN(C)C)c3nc2cc1C	4.7% (active)
